Six1-Eya2 blk = Six1/Eya2 interaction inhibition; Q15475+O00167; AlphaScreen GST-Six1/His-Eya2 binding, biochemical; stronger effect = lower value; activity change, % (no concentration beside the values); 360,000 tested, 0.56% active; AID 651725; in the data active means activity change below about -65%; inconclusive means mostly about -30% to -63%
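GST-Six1 + His-Eya2 (5X stock: 250/500 nM); Tris pH 8.0, 300 mM NaCl, 0.05% BSA, 0.02% Tween 20; GSH donor/Ni acceptor beads; 1 h 37 °C dark; AlphaScreen readout.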
RORgamma inh = ROR gamma (mouse) transcription inhibition. P51450. Drosophila S2 Gal4-RORgamma UAS-luciferase reporter, 20 h. Potency, µM (doses to about 53.6 µM), most hits filed as inhibitors. 310,000 tested, 5.4% active; further: nearly all actives have a fitted effect of over 60% in size
Target sequence (P51450 whole entry, looked up, the tested form may be a part): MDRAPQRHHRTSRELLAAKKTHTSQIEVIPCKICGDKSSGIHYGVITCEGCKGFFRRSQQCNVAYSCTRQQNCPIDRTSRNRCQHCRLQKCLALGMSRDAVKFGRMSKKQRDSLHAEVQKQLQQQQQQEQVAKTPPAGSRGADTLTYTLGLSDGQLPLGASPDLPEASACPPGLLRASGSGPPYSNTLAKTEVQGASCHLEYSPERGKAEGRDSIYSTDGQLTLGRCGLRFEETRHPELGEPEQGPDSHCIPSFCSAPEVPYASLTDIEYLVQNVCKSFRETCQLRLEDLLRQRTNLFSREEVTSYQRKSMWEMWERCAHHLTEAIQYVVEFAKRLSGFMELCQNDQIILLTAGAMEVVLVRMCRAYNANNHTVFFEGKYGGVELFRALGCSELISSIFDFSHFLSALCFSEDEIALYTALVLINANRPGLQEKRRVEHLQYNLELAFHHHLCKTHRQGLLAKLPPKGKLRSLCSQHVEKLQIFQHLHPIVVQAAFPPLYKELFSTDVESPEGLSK
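Compounds are pin-transferred onto Drosophila Schneider cells expressing a copper-inducible Gal4–ROR gamma transactivation domain fusion. After 1 hr, copper sulfate is added to 700 uM final; luciferase is read 20 hr later.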
CtBP-E1A blk = CtBP/E1A binding inhibition; AlphaScreen GST-E1A/His-CtBP binding, 1536-well; stronger effect = lower value; activity change, % (test concentration not listed); 340,000 tested, 0.49% active; AID 651724; in the data active means activity change below about -65%; inconclusive means mostly about -30% to -63%
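Protein mix (5X: 125 nM each GST-E1A, His-CtBP) was incubated with pinned compound 2 h at 37 deg C in dark, in 50 mM Tris pH 8.0 buffer with 300 mM NaCl. Glutathione donor and nickel acceptor beads followed; AlphaScreen signal read after 1 h.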
PKM2 act = increases activity of human pyruvate kinase M2 | Potency, µM (doses to about 57.5 µM), actives largely listed as activators | 260,000 tested, 0.34% active | purified PKM2, Kinase-Glo ATP luminescence, activation; response scale: 0% is enzyme alone, no compound | P14618 | AID 1631; further: nearly all actives have a fitted effect of over 55% in size
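hPK-M2, >95% pure; 0.1 mM ADP / 0.5 mM PEP final; imidazole pH7.2 buffer w/ 7 mM MgCl2, 50 mM KCl; 1 h RT; Kinase-Glo lum. Intermediate enzyme activity for dual inhibitor/activator qHTS.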
VP16 counter = counter-screen for ROR gamma inhibitors: Gal4-VP16 reporter; Drosophila S2 Gal4-VP16 UAS-luciferase, luminescence, 20 h; AID 2546; Potency, µM (doses to about 53.6 µM), usual class: inhibitors; 310,000 tested, 3.5% active;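 further: Gal4-VP16 expression switched on by copper sulfate through the metallothionein promoter; nearly all actives have a fitted effect of over 50% in size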
Large screens that a line does not name were inactive. The list is not random: actives were taken first. Their share in the collection is about 5.6%. Unless noted, the call rests on the fitted dose curve; in most records, active means well fitted curve in the direction sought with a large enough effect; inconclusive means small, poorly fitted or top-dose-only effect, or another doubt; inactive means no such curve, though single readings can be large; an effect the other way counts as inactive or inconclusive.

COC(=O)C1CCN(C(=O)CC(NC(=O)C(F)(F)F)c2cccs2)CC1 (stereo not drawn)	none (no result: CtBP-E1A blk, PKM2 act)
Cc1nc2ccccc2n1CSc1ccccc1	RORgamma inh 14µM
CN(Cc1ncc[nH]1)Cc1cn(-c2ccccc2)nc1-c1ccc2c(c1)OCO2	none
CC(C)Oc1ccc(C(=O)NC(Cc2c[nH]c3ccccc23)C(=O)NN)cc1 (stereo not drawn)	none (no result: CtBP-E1A blk)
COc1cccc(NC(=S)NCCN2CCOCC2)c1	none
O=C(N/N=C/c1ccc[nH]1)c1ccc([N+](=O)[O-])cc1	RORgamma inh 4µM, VP16 counter 5.6µM
CNC(=S)N/N=C/c1ccco1	RORgamma inh 2.51µM, VP16 counter 5.62µM
CCCCC(=O)NC(c1ccccc1OC)c1ccc2cccnc2c1O (stereo not drawn)	Six1-Eya2 blk -76, RORgamma inh 5.6µM, CtBP-E1A blk -92, VP16 counter 4.5µM
Cc1ccc(OCCC(=O)OCC(=O)NC2CCS(=O)(=O)C2)cc1 (stereo not drawn)	none (no result: RORgamma inh, PKM2 act, VP16 counter)
COc1ccc(C(C)=O)cc1CSc1nnc(-c2ccncc2)n1C	none
CN(C)CCN(C(=O)CN1C(=O)c2ccccc2C1=O)c1nc2cc3c(cc2s1)OCO3	none
Cc1ccc(O)c(N=Nc2nccs2)c1	Six1-Eya2 blk -70.6, CtBP-E1A blk inconclusive (no result: RORgamma inh, PKM2 act, VP16 counter)
CN1[C@@H]2CC[C@@H]1CC(OC(=O)[C@H](CO)c1ccccc1)C2 (stereo partly drawn)	none (no result: Six1-Eya2 blk, CtBP-E1A blk, PKM2 act)
COc1cc(N=c2ssnc2Cl)cc(OC)c1OC	RORgamma inh inconclusive, VP16 counter 16µM
CC(=O)c1cn(CCOc2cc(C)ccc2C)c2ccccc12	RORgamma inh inconclusive, VP16 counter 4µM
COc1cccc2cc(C(C)N(CCCN3CCOCC3)C(=S)Nc3cc(C)ccc3C)oc12 (stereo not drawn)	RORgamma inh 11µM
C=CCc1cccc(/C=N/NC(=O)CN2CCN(Cc3ccccc3)CC2)c1O	RORgamma inh 1.12µM, VP16 counter 10µM (no result: Six1-Eya2 blk, CtBP-E1A blk, PKM2 act)
CCOC(=O)N1CCN(C(=O)c2ccc3c(=O)n(-c4cc(OC)ccc4OC)c(=S)[nH]c3c2)CC1	none
CCc1noc(C)c1C(=O)Nc1cc(Cl)ccc1N1CCOCC1	none (no result: RORgamma inh, PKM2 act, VP16 counter)
Cc1cc(C)c(S(=O)(=O)N2CCN(C(=O)CCn3nc(C)c(C)c3C)CC2)c(C)c1	PKM2 act 14µM
O=C(N/N=C1\CC2CC=CC12)c1ccc(Br)cc1 (stereo not drawn)	RORgamma inh 11µM
O=S(=O)(NN=Cc1cccc(Cl)c1)c1ccccc1	none (no result: RORgamma inh, PKM2 act, VP16 counter)
O=C(/C=C/c1ccc(F)cc1)NC(=S)Nc1ccccc1C(=O)NC1CCCCC1	RORgamma inh inconclusive, VP16 counter 13µM
COc1ccc(-c2nnc(NC(=O)C(C)C)o2)cc1	RORgamma inh 11µM, VP16 counter inconclusive
Cc1nnc(SC(C)C(=O)NC2CCCCC2C)s1 (stereo not drawn)	none (no result: RORgamma inh, PKM2 act, VP16 counter)
CCc1ccc(-n2c(C)cc(/C=N/NC(=O)c3ccncc3)c2C)cc1	RORgamma inh 7.1µM, VP16 counter 20µM
NC(=O)c1ccc(/C(N)=N/S(=O)(=O)c2cc(C(F)(F)F)cc(C(F)(F)F)c2)cc1	none
CCn1c(COc2cccc(C)c2)nnc1SCC(=O)N1CCCC1	RORgamma inh inconclusive
CC1=CC(=O)C(C(C)C)=C/C1=N/OS(=O)(=O)c1ccccc1	Six1-Eya2 blk inconclusive, RORgamma inh 2.8µM, VP16 counter 2µM (no result: CtBP-E1A blk)
COc1ccccc1/C=N/NC(=S)NCc1ccco1	RORgamma inh 2µM, VP16 counter 11µM
Cc1noc(C)c1S(=O)(=O)Nc1ccc2c(c1)CC(=O)N([C@H](C)CO)C[C@H](C)[C@@H](CN(C)CC1CC1)O2	none (no result: RORgamma inh, PKM2 act, VP16 counter)
CCOc1ccc(-c2nnc(NC(=O)COc3ccccc3F)o2)cc1	none (no result: RORgamma inh, PKM2 act, VP16 counter)
C/C(CCC(C)C)=N\NC(=S)Nc1cc(S(=O)(=O)N2CCOCC2)ccc1N1CCOCC1	RORgamma inh 11µM, VP16 counter inconclusive
Cc1nn(-c2ccccc2)c2sc(C(=O)NNC(=O)COc3cccc4ccccc34)cc12	RORgamma inh 8.9µM, VP16 counter inconclusive
CC1CCN(c2ccccc2NC(=S)NC(=O)c2ccco2)CC1	none (no result: RORgamma inh, PKM2 act, VP16 counter)
CCOc1ccc2c(c1)ncn2Cc1ccccc1	RORgamma inh 11.2µM
CC(=O)c1ccc(NC(=S)Nc2ccc(N3CCOCC3)cc2)cc1	none (no result: PKM2 act)
CC(C)Cn1c(C23CC4CC(CC(C4)C2)C3)n[nH]c1=S	RORgamma inh 3.2µM, VP16 counter 3.2µM
CCC(C)(C)C1CCC(=NNC(=S)Nc2ccccc2)CC1 (stereo not drawn)	RORgamma inh 11.2µM, VP16 counter inconclusive
CC1CCCN(S(=O)(=O)c2ccc(C(=O)Nc3nnc(C4=COCCO4)o3)cc2)C1 (stereo not drawn)	RORgamma inh 0.79µM, VP16 counter 1.1µM (no result: Six1-Eya2 blk, CtBP-E1A blk)
O=C(NCCCn1ccnc1)C1CCN(S(=O)(=O)c2cc([N+](=O)[O-])ccc2Cl)CC1	none (no result: RORgamma inh, PKM2 act, VP16 counter)
O=C(CCN1CCOCC1)N/N=C/c1cc(Br)cc(Br)c1O	Six1-Eya2 blk -83, RORgamma inh 1.4µM, CtBP-E1A blk -73, VP16 counter 5µM
CCC(C)Cn1c(C)nc2ccccc21 (stereo not drawn)	RORgamma inh 13µM, VP16 counter 13µM
CCC(=O)NNC(=O)Cc1c(C)n(C(=O)c2ccc(Cl)cc2)c2ccc(OC)cc12	none

Bioassay records (PubChem)
